# Bioassay records (PubChem BioAssay)
# Shown is part of a subset that was picked to be rich in hits.
# Dicer processing: blocks human Dicer maturation of pre-miR-21; Q9UPY3; cat-ELCCA pre-miR-21 Dicer processing, chemiluminescence; stronger effect = higher value; z-score at 25 µM; 6% of 47,000 active; in the data active = z-score above about 3, passing the limit was not always enough;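 note: plate controls were vehicle for no effect and no enzyme for full effect; higher signal means more uncleaved substrate so more Dicer inhibition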
# Numbers without * were called inactive.
SMILES,Dicer processing
O=C(CSc1nc2ccccc2nc1N1CCCC1)NC1CCCCC1,0.23
CC1(C)CCc2cc(/C=C(\C#N)S(C)(=O)=O)ccc2O1,-0.76
Cc1cc(Nc2ccccc2)n2ncnc2n1,-1.4
CCOCCOC(=O)C1=C(C)NC2=C(C(=O)CC(C)(C)C2)C1c1cccc(O)c1 (stereo not given),-2.2
Cc1ccc2nc(NC3=NCN(Cc4ccc5c(c4)OCO5)CN3)nc(C)c2c1,0.55
Cc1cc(C)c(CSC2=NCCCN2C2CCCCC2)c(C)c1,-0.56
CC1CCc2c(sc3nnn(CC(=O)OC(C)C)c(=O)c23)C1 (stereo not given),1.4
O=C(NC1=NCCS1)c1cc2ccccc2o1,3.6*
CN(C)S(=O)(=O)N(CC(=O)Nc1ccccc1Sc1ccccc1)c1ccccc1,-1.7
Clc1cc(Cl)c(N/N=C2\CCCc3occc32)c(Cl)c1,2
CC(O)CNc1nc2c([nH]1)c(=O)n(C)c(=O)n2C (stereo not given),-0.15
COc1ccc(N2C(=O)C3CC=C(Cl)CC3C2=O)cc1 (stereo not given),-0.6
O=C(O)c1cccc(S(=O)(=O)Nc2ccc3oc(=O)sc3c2)c1,-0.91
Cc1nc2ccc(Br)cc2c(-c2ccccc2)c1C(=O)O,-0.82
COc1ccc(-c2cnc3cc(C)nn3c2N)cc1,0.23
CCOc1ccc(C2C3=C(CC(C)(C)CC3=O)OC3=C2C(=O)CC(C)(C)C3)cc1,0.37
Cn1c(Cc2cccs2)nnc1SCC(=O)c1c[nH]c2ccccc12,1.3
CC(C)CNc1nc(Oc2ccc(=O)n(-c3ccccc3)n2)nc(N2CCOCC2)n1,3.6*
NN/C(N)=N/C(N)=Nc1ccc(F)cc1,3*
CC(C)c1nn(-c2cccc(C(F)(F)F)n2)c(=O)o1,0.59
COc1oc(-c2cccc(C)c2)nc1C(F)(F)F,3.6*
CN1C(=O)C2(/C(=C(/O)c3ccc(F)cc3)C(=O)C(=O)N2CCCN2CCOCC2)c2ccccc21 (stereo not given),0.07
Cc1ccc(-c2nc(-c3ccccc3)no2)cc1,0.12
CSc1nnc(-c2ccc(S(=O)(=O)Oc3cc(Cl)cc(Cl)c3)s2)n1C,1.3
C=CCSc1nc2ccccc2n1CC(=O)O,1.5
SMILES,Dicer processing
O=C(CC(=O)c1ccccc1O)c1ccc(Cl)cc1,-1
NC(=O)c1c(NC(=O)CSc2nnnn2-c2ccccc2)sc2c1CCC2,-1.4
Cc1cc(C)c2nc(Nc3nc(O)cc(=O)[nH]3)nc(C)c2c1,5.2*
CC(C#N)(Cc1ccccc1)Nc1ccc(Cl)cc1 (stereo not given),2.5
CC(C)CSc1nnc2[nH]c(=O)cc(N)n12,2.4
CCOc1ccc(N2C(=O)C3C(C(=O)OC)=NN(C(C)=O)C3C2=O)cc1 (stereo not given),2.5
CC(C)(C)OC(=O)NC(Cc1ccccc1)C(=O)NCc1ccccc1 (stereo not given),4.6*
Cc1ccc(-c2nnc3c4ccccc4c(C)nn23)cc1S(=O)(=O)N(C)C1CCCCC1,0.96
COc1cc2nc3c4ccccc4n(C(C)C)c3nc2cc1OC,3.4*
CC1=C(C(=O)Nc2ccccn2)C(c2ccc(Br)cc2)C2=C(CC(C)(C)CC2=O)N1 (stereo not given),4.1*
FC(F)(F)c1cc(C(F)(F)F)n2nc(-c3ccc(Cl)cc3)cc2n1,-0.11
O=C(C1=NNCC1c1ccccc1)c1ccc2c(ccc3ccccc32)c1 (stereo not given),1.6
COc1ccc(-c2cnn3c(C(F)(F)F)cc(-c4cccs4)nc23)cc1OC,-0.97
Cc1c(Cl)cccc1N1C(=O)C2C(c3ccccc3)OC3(C(=O)c4ccccc4C3=O)C2C1=O (stereo not given),0.46
Clc1ccc(/C=N/N2CCOCC2)cc1,1.2
O=C(CCN(Cc1ccco1)S(=O)(=O)c1ccc(Cl)cc1)NNC(=O)c1ccc(Cl)cc1,0.5
COc1ccc(/C=C2N=C(/C=C/c3ccccc3)OC/2=O)cc1,4.4*
CCn1c(SCC(=O)c2c[nH]c3ccccc23)nnc1-c1ccco1,3.4*
COCCN1CN=C(NS(=O)(=O)c2ccc(C)cc2)NC1,0.48
COCCOC(=O)C1=C(C)NC2=C(C(=O)CC(C)(C)C2)C1c1ccccc1OCc1ccccc1 (stereo not given),-0.85
CCOc1ccc(S(=O)(=O)n2cnc3ccccc32)cc1,4.7*
O=c1c2c(nc(NCCCO)n1-c1ccccc1)-c1ccccc1CC21CCCCC1,4.3*
O=C(OCCS(=O)(=O)c1ccc(Cl)cn1)c1cccc(Cl)c1,-0.34
CCCCOC(=O)c1sc2scc(C)c2c1C,-0.84
N/C(=N\OC(=O)N1CCOCC1)c1c(Cl)cccc1Cl,-0.1
SMILES,Dicer processing
O=C(O)c1ccc2ccccc2c1-c1c(C(=O)O)ccc2ccccc12,1.1
CCCCN1Cc2c(nc3cc(C(C)(C)C)[nH]n3c2=O)C1=O,-2.9
CC1=NN(c2ccccc2)C(=O)/C1=C1/SC(C(=O)c2ccccc2)=NN1c1ccccc1,159
FC(F)(F)c1cnc(CSc2c(Cl)cccc2Cl)c(Cl)c1,-0.61
CCC(=O)Nc1nonc1-c1nc2ccccc2n1CCC(C)C,-2.5
Cc1nc(-c2ccc(S(=O)(=O)N3CCN(c4nc(-c5ccccc5)ns4)CC3)s2)cs1,-0.42
CCOc1cc(C2C(C(=O)OC3CCCCC3)=C(C)NC3=C2C(=O)CC(C)(C)C3)ccc1OC(C)=O (stereo not given),5.4*
Cc1ccc(-c2cc(Cc3cccn3-c3ccc(Cl)cc3)c(=O)[nH]n2)cc1,3.8*
Cc1nn(C(=O)c2cc(C)n(-c3ccccc3)n2)c(C)c1Br,0.82
O=C(NCC1NCCc2ccccc21)C1CCCCC1 (stereo not given),1.5
CSc1cc(-c2ccccn2)nc(C(C)(C)C)c1,2.3
CCOC(=O)CSC(=S)Nc1ccccc1OC,-0.76
CCC1(CC)Cc2ccccc2C2=C(C(=O)N3CCOCC3)C(=O)C(=O)N21,4*
Cn1c(C(=O)N/N=C/c2ccccc2Cl)cnc1SCc1ccc(Cl)cc1,0.03
COc1ccc2c(c1)CCC1C2=NN(C(C)=O)C1c1ccc(Br)cc1 (stereo not given),16
COC(=O)c1sc(SC)c(-c2ccn(S(=O)(=O)c3ccc(F)cc3F)n2)c1C,-1.3
O=C(O)c1c(-c2ccccc2)nnc2ccccc12,-0.97
CCOC(=O)c1cnc2cc(Cl)c(F)cc2c1N1CCOCC1,-1.6
CC(=O)Oc1ccc2c(c1)oc(=O)c1c3cc(OC(C)=O)c(OC(C)=O)cc3oc21,0.8
COC(=O)C1=C(C)Nc2nc3ccccc3n2C1c1ccncc1 (stereo not given),-1.5
COC(=O)c1cc(=O)n2c(n1)sc1cc(OC)ccc12,-0.38
Cc1ccc(S(=O)(=O)Nc2cc(S(=O)(=O)c3ccc(C)cc3)c(O)c3cccnc23)cc1,-0.59
CSc1nnc(-c2ccco2)n1-c1ccc(OCc2ccccc2)cc1,-0.59
